Compound activity: PubChem, several laboratories
697 NFkB inh: inhibitors of PMA/ionomycin-induced NF-kB reporter, 697 cells, primary screen, B-cell NF-kB inhibitor project, cell-based, luminescence, uHTS; 697 B-cell NF-kB luciferase reporter, 16 h; inhibition, % at 4 µM; hit rate 0.33% among 330,000; AID 435022, 2010; in the data active = inhibition above about 35%
Mdm2-MdmX inh: inhibitors of human Mdm2-MdmX association, primary screen, cell-based, luminescence, split luciferase, SaOS-2, uHTS. Protein Mdm4 (Homo sapiens) + E3 ubiquitin-protein ligase Mdm2 (Homo sapiens), …. SaOS-2 split-luciferase Mdm2/MdmX complementation. inhibition, % at 8 µM. hit rate 3% among 330,000. AID 485346, 2010;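 active = inhibition of at least 50% at 8 µM in the primary screen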
KLF5 inhibitor: KLF5 expression inhibitors, primary screen, DLD-1 cells, luminescence; DLD-1 KLF5 promoter-luciferase reporter; inhibition, % at 5 µM; hit rate 0.23% among 290,000; AID 1700, 2009;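 active = inhibition above a per-plate limit of that plate's mean compound inhibition plus 3 SD, cut at about 60% in these data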;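 also: higher means less KLF5 promoter-driven luciferase light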
Jurkat NFkB inh: inhibitors of induced NF-kB luciferase reporter, primary screen, TCR NF-kB activation inhibitor project, cell-based, luminescence, uHTS; Jurkat, PMA/ionomycin-induced NF-kB luciferase reporter; inhibition, % at 4 µM; hit rate 0.53% among 330,000; in the data active = inhibition above about 50%
Gli-Sufu block: Gli-Sufu pathway antagonists, primary screen, luciferase luminescence, Sufu-KO-LIGHT cells, uHTS; Sufu-KO-LIGHT fibroblasts, Gli luciferase reporter luminescence; inhibition, % at 5 µM; hit rate 0.74% among 340,000;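 active = inhibition above about 55%, limit read from the data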
aSyn UTR inh: MLPCN primary screen, SNCA 5' untranslated region. alpha-synuclein 5'UTR reporter, inhibitor activity. inhibition, % (tested at 7.5 µM). hit rate 0.82% among 300,000; in the data active = inhibition above about 60%;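 also: H4 neuroglioblastoma cells stably carrying SNCA 5'UTR luciferase fusion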
Mdm2 MdmX conf: Mdm2-MdmX complex disruptors, retested hits, confirmation, luminescence, single concentration; shares compounds with Mdm2-MdmX inh; AID 489028, 2010; hit rate 55% among 10,000; Mdm2-MdmX binding, luminescent assay; inhibition, % at 8 µM; in the data active = inhibition above about 40%
Full FLuc ctr: full-length luciferase signal inhibition, confirmation, counter-screen for Mdm2/MdmX interaction inhibitor project, cell-based, single concentration, SaOS-2; SaOS-2 full-length luciferase counterscreen, luminescence; shares compounds with Mdm2-MdmX inh; inhibition, % at 8 µM; hit rate 77% among 6,200;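 active = mean inhibition at 8 µM reaching about 37%, which flags the compound as non-specific, limit read from the data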;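 also: p53-null SaOS-2 cells with luciferase driven by a doxycycline-inducible promoter; compound on cells about two nights before reading with doxycycline added after day one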
Hits are given with their value; ! = not confirmed by another sample. Sampled rows, rich in hits. Any-hit rate of the full collection: about 4.1%.

What do the screens show for `CCOc1ccc(-c2nnc(NC(=O)c3ccc(OCC(C)C)c(OC)c3)o2)cc1`?
697 NFkB inh: inactive; Mdm2-MdmX inh: 57.0; KLF5 inhibitor: inactive; Jurkat NFkB inh: inactive; Gli-Sufu block: inactive; aSyn UTR inh: inconclusive; Mdm2 MdmX conf: 56.7; Full FLuc ctr: inactive

What do the screens show for `CCCCn1c(N)c(N(CCOC)C(=O)c2cc(C)oc2C)c(=O)[nH]c1=O`?
697 NFkB inh: inactive; Mdm2-MdmX inh: inactive; Jurkat NFkB inh: inactive; Gli-Sufu block: inactive; aSyn UTR inh: inactive

How did CCCCN1CC(O)=C(c2nc(-c3ccc(Br)cc3)cs2)C1=N do in these assays?
697 NFkB inh: inactive; Mdm2-MdmX inh: 80.1; KLF5 inhibitor: inactive; Jurkat NFkB inh: inactive; Gli-Sufu block: inactive; aSyn UTR inh: inactive; Mdm2 MdmX conf: 52.5; Full FLuc ctr: 63.4

What do the screens show for `CCCCC(=O)Nc1ccc2c3c(cccc13)C(=O)N2CC`?
697 NFkB inh: inactive; Mdm2-MdmX inh: 55; KLF5 inhibitor: inactive; Jurkat NFkB inh: inactive; Gli-Sufu block: inactive; aSyn UTR inh: inactive; Mdm2 MdmX conf: inactive; Full FLuc ctr: 59

Results for CCOc1ccc(C(=O)NCc2ccco2)cc1Cl ?
697 NFkB inh: inactive; Mdm2-MdmX inh: inactive; KLF5 inhibitor: inactive; Jurkat NFkB inh: inactive; Gli-Sufu block: inactive; aSyn UTR inh: inactive

How did O=C(CC1C[C@H](C(=O)N2CCOCC2)[C@@]2(CCC3CCCC3)c3[nH]c4ccccc4c3CCN2C1=O)NCCC1=CCCCC1 (stereo not given in full) do in these assays?
697 NFkB inh: inactive; Mdm2-MdmX inh: 60.4; Jurkat NFkB inh: inactive; Gli-Sufu block: inactive; Mdm2 MdmX conf: inactive

What do the screens show for `O=C(Nc1ccc(Cl)cc1)NN1CC(=O)N(c2cccc(C(F)(F)F)c2)CC1=O`?
697 NFkB inh: inactive; Mdm2-MdmX inh: inactive; KLF5 inhibitor: inactive; Jurkat NFkB inh: inactive; Gli-Sufu block: inactive; aSyn UTR inh: inactive

What do the screens show for `C[C@H](NC(=O)c1nc[nH]c1C(=O)N[C@@H](Cc1ccccc1)C(=O)OC(C)(C)C)C(=O)OC(C)(C)C`?
697 NFkB inh: inactive; Mdm2-MdmX inh: inactive; Jurkat NFkB inh: inactive; Gli-Sufu block: inactive; aSyn UTR inh: inactive

What do the screens show for `O=C(c1cc(-c2cccnc2)nc2ccc(Br)cc12)N1CCN(c2ncccn2)CC1`?
697 NFkB inh: inactive; Mdm2-MdmX inh: 52; KLF5 inhibitor: inactive; Jurkat NFkB inh: inactive; Gli-Sufu block: inactive; aSyn UTR inh: inactive; Mdm2 MdmX conf: 51; Full FLuc ctr: 101

What do the screens show for `N#Cc1cc([N+](=O)[O-])cnc1N(CCO)CCO`?
697 NFkB inh: inactive; Mdm2-MdmX inh: inactive; KLF5 inhibitor: inactive; Jurkat NFkB inh: inactive; Gli-Sufu block: inactive; aSyn UTR inh: inactive

Results for Cn1c(N2CCN(C(c3ccccc3)c3ccccc3)CC2)nc2c1c(=O)[nH]c(=O)n2C ?
697 NFkB inh: inactive; Mdm2-MdmX inh: 60; KLF5 inhibitor: inactive; Jurkat NFkB inh: inactive; Gli-Sufu block: inactive; aSyn UTR inh: inactive; Mdm2 MdmX conf: 58; Full FLuc ctr: 87

How did COc1ccc(CNC(=S)NC(C)CCc2ccccc2)cc1 (stereo not given) do in these assays?
697 NFkB inh: inactive; Mdm2-MdmX inh: inactive; KLF5 inhibitor: inactive; Jurkat NFkB inh: inactive; Gli-Sufu block: inactive; aSyn UTR inh: inactive

How did COc1ccccc1/C=C/c1nc2ccccc2c(=O)o1 do in these assays?
KLF5 inhibitor: inactive; Gli-Sufu block: inactive; aSyn UTR inh: inactive

How did COc1ccc(CCNC(=O)/C(C#N)=C2\N=C(NC(=O)c3ccco3)c3ccccc32)cc1 do in these assays?
697 NFkB inh: inactive; Mdm2-MdmX inh: 52; KLF5 inhibitor: inactive; Jurkat NFkB inh: inactive; Gli-Sufu block: inactive; aSyn UTR inh: inactive; Mdm2 MdmX conf: inactive

How did Cc1ccc(NC(=O)C2=CC(c3cccs3)=NS(=O)(=O)N2C)cc1 do in these assays?
697 NFkB inh: inactive; Mdm2-MdmX inh: 52.5; KLF5 inhibitor: inactive; Jurkat NFkB inh: inactive; Gli-Sufu block: inactive; aSyn UTR inh: inactive; Mdm2 MdmX conf: inactive

What do the screens show for `Cc1nc(N2CCCCCC2)c2ccccc2n1`?
697 NFkB inh: inactive; Mdm2-MdmX inh: inactive; KLF5 inhibitor: inactive; Jurkat NFkB inh: inactive; Gli-Sufu block: inactive; aSyn UTR inh: inactive

What do the screens show for `N#Cc1c(Oc2ccc3ccccc3c2)sc(C(=O)c2ccccc2)c1N`?
697 NFkB inh: inactive; Mdm2-MdmX inh: 75.4; KLF5 inhibitor: inactive; Jurkat NFkB inh: inactive; Gli-Sufu block: inactive; aSyn UTR inh: inactive; Mdm2 MdmX conf: inactive

What do the screens show for `Cc1ccc(NC(=O)CCSc2nnnn2-c2ccc3c(c2)OCO3)cc1C`?
697 NFkB inh: inactive; Mdm2-MdmX inh: inactive; KLF5 inhibitor: inactive; Jurkat NFkB inh: inactive; Gli-Sufu block: inactive; aSyn UTR inh: inactive

What do the screens show for `CCCCn1c(=O)c(CCC(=O)OCC(=O)NCc2ccc(OC)c(OC)c2)nc2ccccc21`?
697 NFkB inh: inactive; Mdm2-MdmX inh: inactive; KLF5 inhibitor: inactive; Jurkat NFkB inh: inactive; Gli-Sufu block: inactive; aSyn UTR inh: inactive

Results for CC[C@]12c3[nH]c4cc(-c5ccco5)ccc4c3CCN1C(=O)[C@@H](CC(=O)NC/C=C(\C)CCC=C(C)C)C[C@@H]2C(=O)N1CCN(C(=O)c2ccco2)CC1 ?
697 NFkB inh: inactive; Mdm2-MdmX inh: 56; Gli-Sufu block: inactive; Mdm2 MdmX conf: inactive

Results for Cc1ccc(C(O)(C(=O)NNc2ccc3ccccc3n2)c2ccc(C)cc2)cc1 ?
697 NFkB inh: inactive; Mdm2-MdmX inh: 51!; KLF5 inhibitor: inactive; Jurkat NFkB inh: inactive; Gli-Sufu block: inactive; aSyn UTR inh: inactive; Mdm2 MdmX conf: inactive

Results for O=[N+]([O-])c1ccc(-c2c(O)c3ccccc3c3nc4ccccc4nc23)cc1 ?
697 NFkB inh: inactive; Mdm2-MdmX inh: 65; KLF5 inhibitor: inactive; Jurkat NFkB inh: inactive; Gli-Sufu block: inactive; aSyn UTR inh: inactive; Mdm2 MdmX conf: inactive

How did CC(Sc1nnc(COc2ccc(Cl)cc2)o1)C(=O)Nc1ccc(N2CCOCC2)cc1 (stereo not given) do in these assays?
697 NFkB inh: inactive; Mdm2-MdmX inh: inactive; Jurkat NFkB inh: inactive; Gli-Sufu block: inactive

How did Fc1ccccc1CN1CCCCCCC1 do in these assays?
697 NFkB inh: inactive; Mdm2-MdmX inh: inactive; KLF5 inhibitor: inactive; Jurkat NFkB inh: inactive; Gli-Sufu block: inactive; aSyn UTR inh: inactive

Results for Cc1cc(Nc2ccccc2Cl)c2ccccc2n1 ?
697 NFkB inh: inactive; Mdm2-MdmX inh: inactive; Jurkat NFkB inh: inactive; Gli-Sufu block: inactive; aSyn UTR inh: inactive

Results for Cc1cc2c(cc1S(=O)(=O)N1CCN(c3ccc(Cl)cc3)CC1)OCCN2C ?
697 NFkB inh: inactive; Mdm2-MdmX inh: 85; KLF5 inhibitor: inactive; Jurkat NFkB inh: inactive; Gli-Sufu block: inactive; aSyn UTR inh: inactive; Mdm2 MdmX conf: inactive
